# Bioassay records as filed in PubChem BioAssay.
# Vc quorum ag: quorum light induction in luxS cqsA deficient V. cholerae | V. cholerae BH1578 lux reporter, luminescence, 6 h | activation, % at 18.7 µM | hit rate 0.16% among 350,000 | AID 588436; in the data active = activation mostly above about 9.7%, no sharp cut-off
# RecA intein inh: Mtb RecA intein splicing inhibition | P9WHJ3 | cell-free RecA intein splicing, fluorescence | inhibition, % (test concentration not listed) | hit rate 0.75% among 290,000 | AID 2221; in the data active = inhibition above about 30%;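 also: 0% = vehicle wells and 100% = reference inhibitor control wells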
# Mtb UGM inh: blocks M. tuberculosis UGM enzyme. purified UGM, fluorescence polarization probe displacement. inhibition, % at 10 µM. hit rate 0.06% among 320,000; in the data active = inhibition above about 10%, passing the limit was not always enough
# FBA Mtb inh: inhibits M. tuberculosis FBA enzyme; AID 588726; hit rate 2.3% among 360,000; P9WQA3; purified M. tuberculosis FBA, fluorescence read-out; inhibition, % at 1 µM; in the data active = inhibition above about 27%;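 also: 0% = vehicle and 100% = reference inhibitor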
# Rv3671c inh: Rv3671c (M. tuberculosis) protease inhibition. inhibition, % at 5.96 µM. hit rate 0.048% among 320,000; in the data active = inhibition above about 38%;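 also: extracellular domain of Rv3671c used as enzyme; 0% = enzyme with DMSO and 100% = no enzyme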
# Target sequence (P9WHR9 whole entry, looked up, the tested form may be a part): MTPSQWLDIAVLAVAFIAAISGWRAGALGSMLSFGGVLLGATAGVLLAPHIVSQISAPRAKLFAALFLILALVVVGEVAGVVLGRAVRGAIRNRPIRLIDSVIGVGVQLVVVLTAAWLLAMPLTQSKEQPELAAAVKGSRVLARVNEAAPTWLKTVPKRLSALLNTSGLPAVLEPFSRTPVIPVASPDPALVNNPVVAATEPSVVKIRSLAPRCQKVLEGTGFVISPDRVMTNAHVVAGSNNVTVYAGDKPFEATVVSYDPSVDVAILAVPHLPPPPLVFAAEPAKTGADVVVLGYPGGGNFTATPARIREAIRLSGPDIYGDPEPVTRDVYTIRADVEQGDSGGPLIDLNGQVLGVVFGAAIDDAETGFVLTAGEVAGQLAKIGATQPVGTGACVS
# GDH-TPI inh: counter-screen for M. tuberculosis FBA inhibitors: GDH-TPI coupled enzymes; GDH-TPI coupled enzyme counterscreen, NADH absorbance; inhibition, % at 4.8 µM; hit rate 1.2% among 360,000; in the data active = inhibition above about 30%;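 also: 0% = DMSO wells and 100% = wells lacking the enzyme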
# Starred values were filed as active, the others as inactive; i = inactive; x = not tested or not shown; + = active, no number. Compounds with a hit are over-represented: about 4.1% of the library has one in this group of screens.
SMILES,Vc quorum ag,RecA intein inh,Mtb UGM inh,FBA Mtb inh,Rv3671c inh,GDH-TPI inh
CN(C)c1cccc(Nc2ccc(-c3ccc(OC(F)(F)F)cc3)cn2)c1,0,x,x,3,x,15
COCCCn1c(C(=O)Nc2ccc3c(c2)OCO3)cc2c(=O)n3cccc(C)c3nc21,-1,x,x,2,x,12
COc1ccc(Cc2nnc(N/N=C/c3ccc(N(C)C)cc3)[nH]c2=O)cc1OC,i,-1,-1,-2,5,78*
O=C(c1cccc(S(=O)(=O)N2CCc3ccccc32)c1)N1CCc2ccccc2C1,-3,x,0,0,-1,0
O=C1c2cnc3nc(SCc4cccc(Cl)c4)nn3c2CC2c3ccccc3CCN12 (centres undefined),i,-9,-1,1,-5,-8
O=[N+]([O-])c1cccc2c([As](=O)(O)O)cccc12,6,35*,2,2,-6,20
CC(C)c1cc(NCCOCCO)n2c(nc3ccccc32)c1C#N,i,-91,-3,+,4,-1
O=C(O)c1cccc(NC2=C(N3CCOCC3)C(=O)c3ccccc3C2=O)c1,4,17,1,11,-113,17
CCn1cc(/C=C(\NC(=O)c2ccc(OC)cc2)C(=O)N2CCOCC2)c2ccccc21,i,-5,4,3,1,38*
CC(C(=O)NCC1CCCO1)N(C(=O)c1snc(C(N)=O)c1N)c1cccc(F)c1 (centres undefined),x,-4,1,19,-1,9
C[C@@H]1CN([C@@H](C)CO)C(=O)CCCn2nncc2CO[C@H]1CN(C)C(=O)Nc1ccnc(N2CCOCC2)c1,i,x,x,-3,x,-6
Cc1nc2oc(C(=O)c3ccc(Br)cc3)c(N)c2c2c1COC(C)(C)C2,0,-6,-1,4,2,13
CCn1c2ccccc2c2cc(C#N)c(N)nc21,1,0,3,106*,2,18
CC(=O)N1CCc2c(sc(NC(=O)C3CC3)c2-c2nc3ccccc3s2)C1,0,30*,2,4,-9,-3
Cc1c(OCC(=O)N[C@@H](Cc2ccccc2)C(=O)O)ccc2c3c(c(=O)oc12)CCC3,0,5,2,26,0,11
C/C(=N\Nc1cccc(C(=O)O)c1)c1cc2ccccc2o1,0,x,-2,-2,8,48*
O=C(NCCCN1CCOCC1)c1ccc2c(c1)N(Cc1ccccc1)CCS2,-1,0,2,119*,-25,0
O=C(CCS(=O)(=O)c1ccccc1)Nc1ccc(-c2nc3ccccc3s2)cc1,0,3,-1,31*,-23,7
CCCCNC(=S)N1CCN(c2ccc(C(C)=O)cc2)CC1,-1,0,4,-1,-11,35*
Cn1cc(C(=O)N/N=C/C(Br)=C\c2ccccc2)ccc1=O,x,3,-2,-3,2,32*
c1ccc(Cn2c(-c3ccco3)nc3nc4ccccc4nc32)cc1,-1,-14,1,+,-20,21
Cc1cc2c(cc1C)N(C(=O)CSC1=NCCS1)C(C)(C)c1ssc(=S)c1-2,i,13,0,-12,4,6
COc1cc(OC)c(OC)cc1C=Cc1ccc2ccccc2n1,i,x,x,7,x,31*
Brc1ccc(NC(c2ccccc2)c2ccncc2)cc1 (centres undefined),-10,12,0,10,4,0
Cn1ccc2c(N3CCCCC3)cc3c(c21)C1CCC3O1 (centres undefined),x,x,x,-4,x,x
SMILES,Vc quorum ag,RecA intein inh,Mtb UGM inh,FBA Mtb inh,Rv3671c inh,GDH-TPI inh
O=c1ccc2cc(O)c(O)cc2o1,-3,-155,6,115*,5,9
CCOC(=O)CNc1c(-c2ccc(F)cc2)nc2cnccn12,i,-106,2,87*,-6,6
CCCN(CC(=O)Nc1ccc(Cl)cc1Cl)C(=O)/C=C/c1cccc([N+](=O)[O-])c1,-4,1,4,1,-11,0
COC(=O)c1ccc(C(=O)OC)c(NC(=O)CSCC(=O)O)c1,-1,0,-1,1,6,6
COc1ccc(Cl)cc1N1C(=O)/C(=C/c2sccc2C)N=C1SCC(=O)NC1CC1,0,x,x,-5,x,17
Cc1ccc2c(c1)c1cccc3c1n2CCN3CCC(N)=O,i,-16,1,49*,6,6
CCOc1ccc(CNC(=S)Nc2ccccc2)cc1Cl,0,4,4,-3,4,4
COc1ccc([N+](=O)[O-])cc1NC(=O)Cc1noc2ccccc12,i,2,3,0,4,2
C/C(=N\NC(=O)c1ccc2c(c1)OCO2)c1ccc(O)cc1,0,1,-4,-1,-4,33*
COC(=O)c1sccc1-c1ccc(C(=O)Nc2cccc(Cl)c2)o1,1,0,-1,7,-98,-1
COc1ccc2nc(NC(=S)N(C)C)sc2c1,i,-1,-3,-1,0,44*
OCCCNc1ncnc2c1ncn2[C@H]1CN(Cc2cccs2)C[C@@H](CO)O1,i,x,x,2,x,10
O=C(/C=C/c1cccc([N+](=O)[O-])c1)c1ccc([N+](=O)[O-])o1,i,6,0,4,0,41*
Cc1cc(N2CCN(C(=O)c3ccoc3)CC2)n2nc(-c3ccccc3)cc2n1,1,x,x,2,x,8
Cc1ccc(C)c(NC(=O)/C(C#N)=C/c2ccc[nH]2)c1,0,0,-2,-3,-1,31*
O=C(O)C/C(=C\c1ccc(N2CCOCC2)c([N+](=O)[O-])c1)c1nc2ccccc2s1,4,6,1,0,1,33*
COc1cc2c(cc1OC)C1(CCCCC1)CN(C)C2,i,-3,1,8,2,8
O=C(Nc1ccc(O)cc1)/C(=C\C=C\c1ccccc1)NC(=O)c1ccccc1,-4,8,-3,1,-4,74*
Cc1ccccc1-c1csc(C(C)(O)c2cccnc2)n1 (centres undefined),0,x,x,-2,x,-7
CC(C)Cc1nnc(NC(=O)CCC(=O)N2CC(C)CC(C)C2)s1 (centres undefined),i,-1,1,-8,9,5
CN(Cc1nc2ccccc2n1C)S(C)(=O)=O,0,1,-1,1,6,9
CCN(CC)C(=O)c1[nH]cnc1C(=O)NCC(=O)OCc1ccccc1,0,0,2,0,-4,-8
CN(C)c1ccc(/C=N/NC(N)=S)cc1[N+](=O)[O-],i,-4,3,-3,6,43*
COc1ccc(-c2nc3ccccc3o2)cc1OC,-2,x,1,10,9,-5
O=C1C=C(c2ccoc2)N2CCC[C@H]2C1,i,x,0,1,-6,39*
COc1ccc(-c2cc(-c3ccccc3)c(C#N)c(S(C)=O)n2)cc1 (centres undefined),i,-3,-3,+,-8,31*
CCCc1cc(=O)oc2c3c(cc(OCC(=O)NCCCn4ccnc4)c12)OC(C)(C)CC3,-1,0,-1,170*,3,16
